Measurements: PubChem BioAssay AID1159606 (Sanford-Burnham Center for Chemical Genomics, 2016)
About 7,300 (2%) of roughly 360,000 compounds were called active. The sample holds actives, similar compounds and a random draw of the others, so the mix is not that of the screen. Cut-off read from the data, not from the text of the source: active = inhibition above about 50%; inactive = the rest.

test: inhibitors of TWEAK-Fn14 signaling, primary screen, luciferase reporter cells, uHTS (AID 1159606); settings: TWEAK-stimulated Fn14 reporter cells, luciferase luminescence, 8 h; at 10 µM; hits give high values

inhibition, active:
O=C(Nc1nnc(C2CC2)s1)c1ccccn1 65.5%
COc1ccc(NC(=O)ON=C2c3ccccc3-c3ccccc32)cc1 57.8%
Cc1cc(SCC(=O)c2ccccc2)nc(SCC(=O)c2ccccc2)n1 53.9%
COc1ccc(CC(=O)Nc2nc(-c3ccc(F)c(F)c3)cs2)cc1OC 59%
O=C(Nc1ccncc1)c1c(F)cccc1F 66.7%
O=C(O)c1ccccc1CSc1nc2ccccc2s1 53.1%
O=C(c1ccco1)N1CCN(C(=O)C2CCCN(S(=O)(=O)c3cccc4nsnc34)C2)CC1 (stereo unspecified) 62.4%
COc1ccc(-c2ccc3[nH]c4c(c3c2)CCN2C[C@H]3[C@H](C)ON(C)[C@H]3C[C@@H]42)cc1 76.2%
O=C(NC1=CC(=O)c2ccccc2C1=O)c1ccccc1 67.5%
CCOc1cc(/C=C(/C#N)c2ccc(Cl)cc2)cc(Cl)c1OCC(=O)O 83.5%
C=CC1=C(C(=O)O)N2C(=O)[C@@H](NC(=O)/C(=N/OCC(=O)O)c3csc(N)n3)[C@H]2SC1 75.2%
COc1ccc(-c2nc(-c3ccccc3)no2)c(OC)c1 96.2%
CCc1ccc2c(c1)C1(NN=C(c3ccccc3)S1)C(=O)N2 (stereo unspecified) 87.5%

inhibition, inactive:
Cc1cccc(NC(=S)N2CCC(C(=O)c3ccc(F)cc3)CC2)c1 -7.96%
Cc1nnc(NC(=O)CSc2nccn2-c2cccc(C)c2C)s1 12.7%
Cc1cccc(N2C(=O)c3ccc(C(=O)Nc4cccc(C(=O)O)c4)cc3C2=O)c1 8.83%
CC(OC(=O)CNC(=O)c1ccc(Cl)c([N+](=O)[O-])c1)C(=O)NCc1ccco1 (stereo unspecified) -16.1%
O=C(Cc1ccc(Cl)cc1)NC1CCS(=O)(=O)C1 (stereo unspecified) -0.04%
COc1ccc(-c2cc(C(=O)NCCCN3CCCC3=O)c3ccccc3n2)cc1OC -9.51%
CN(C)c1nc(=Nc2cccc(Cl)c2)ss1 5.73%
COc1ccc(NC(=O)c2ccccc2CC[N+](=O)[O-])cc1 2.4%
CS(=O)(=O)N(CC(=O)N1CCN(Cc2ccccc2)CC1)c1ccc2c(c1)OCCO2 14.7%
CCOc1c2ccc(C(=O)NCc3ccc(OC(F)(F)F)cc3)cc2nn1C -25.1%
CC(C)Cn1c(SCC(=O)Nc2ccc(Cl)cc2F)nc(O)cc1=O 0.05%
O=C(CCl)NNc1cccc(Cl)n1 -23.4%
O=C(Nc1cccc(-c2nnc(-c3ccccc3)o2)c1)C1CCCO1 (stereo unspecified) 10.7%
CCCC(CCC(=O)OC)(C(=O)OCC)c1csc(N)n1 (stereo unspecified) -16.1%
COc1cc(C(O)c2nc(-c3cccc(C(=O)O)c3)cs2)ccc1F (stereo unspecified) -19.5%
CNC(=O)c1sc(Nc2ccc(OCc3ccccc3)cc2)nc1C 32.3%
CC(C)C1Cc2[nH][nH]c(=O)c2C(c2ccc(Cl)cc2)O1 (stereo unspecified) -23.3%
CC(C)COC(=O)n1c(=O)oc2ccc(S(=O)(=O)N3CCCCC3)cc21 19.6%
Cc1ccc(OCCCC(=O)N2CCOCC2)c(C)c1 -41.6%
CCOc1ccc(CCNC(=O)COC(=O)C2CCN(c3ccc(C(F)(F)F)cn3)CC2)cc1OCC 6.43%
O=C(NCCc1ccccn1)c1cc(C(=O)C2CCCCC2)c[nH]1 4.9%
COc1ccc(/C(N)=N/OC(=O)Cc2ccccc2)cc1 -44.1%
CCCCN(C(=O)C1=NN(c2cc(C)ccc2C)C(=O)CC1)c1c(N)n(CCC)c(=O)[nH]c1=O 4.67%
COc1ccc(CCNC(=O)C2CCCN(Cc3nc(-c4cccc(Cl)c4)oc3C)C2)cc1OC (stereo unspecified) 25.8%
Cc1ccc(-c2noc(CCC(=O)Nc3ccccc3N3CCN(C)CC3)n2)cc1 12.3%
O=C(CCCCCn1c(=O)[nH]c2ccccc2c1=O)NCCc1c[nH]c2ccccc12 35%
Oc1c(CN2CCCC2)cc(COCc2ccccc2)c2cccnc12 9.88%
O=C(NCc1ccccc1)[C@@H]1CSC2c3ccccc3C(=O)N21 (stereo partly specified) 8.08%
NS(=O)(=O)c1ccc2nc(NC(=O)C3=COCCO3)sc2c1 24.4%
O=C(COC(=O)c1ccccn1)NNC(=O)c1ccc([N+](=O)[O-])cc1 -4.89%
Cc1ccc(NC(=O)Nc2ccc3oc(C)nc3c2)cc1 -4.94%
Cc1ccc(OCC(=O)Nc2ccccc2Sc2ccc(Cl)cc2)c([N+](=O)[O-])n1 13.7%
CO/N=C(\N)c1ccc([N+](=O)[O-])cc1 0.74%
COc1ccccc1N1CCN(C(=O)CCS(=O)(=O)c2ccc3c(c2)NC(=O)C(C)S3)CC1 (stereo unspecified) 21.7%
Cc1nc(SC(C)C)[nH]c(=O)c1Cc1ccccc1 3.45%
Cc1ccc(Sc2ccc(NC(=O)c3ccc(F)cc3)cc2C#N)cc1 -7.53%
COCCCNC(=O)CC1C[C@H](C(=O)N2CCCCC2)[C@@]2(CCc3ccccc3)c3[nH]c4ccccc4c3CCN2C1=O (stereo partly specified) 17.5%
CC(=O)c1c(C)oc2ccc(NS(=O)(=O)c3ccccc3)cc12 21.6%
COc1cc(C)c(CN2CCN(C(=O)CCC(=O)c3ccc(C)s3)CC2)cc1OC 11.6%
C=CCSc1nc2c(c(=O)[nH]1)C(C(C)C)C(C#N)=C(N)O2 (stereo unspecified) -24.9%
COC(=O)c1cccc(C(=O)N2CCCC(Nc3ccc4c(c3)OCCO4)C2)c1 (stereo unspecified) 13.2%
Cc1cc(C(C)(C)C)cc(C)c1N -8.01%
CC(C)(C)C1C/C(=C/c2ccco2)C(=O)/C(=C/c2ccco2)C1 (stereo unspecified) 9.75%
